# Measurements taken from PubChem BioAssay (NCATS).
# Records with an inconclusive call do not appear. Where a call stands in place of a potency, no number is given. Calls of active or inactive are those of the source. Calls follow the shape of the dose curve; as a rule, active = well fitted inhibition curve with a large enough effect; inconclusive = small, poorly fitted or top-dose-only effect; inactive = flat fitted curve, though single readings scatter.
# System: CP262
# Experiment: qHTS profiling for inhibitors of Plasmodium falciparum proliferation (AID 504749); also: nearly all actives have a fitted effect of over 60% in size
# Conditions: P. falciparum in erythrocytes, SYBR Green DNA, 72 h; series mostly up to 28.7 µM
# Summary of the method: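 In a 72 h erythrocytic culture (37 C, humidified, 5% CO2) at 2.5% hematocrit and 0.3% starting parasitemia, compounds were tested; SYBR Green I in detergent lysis buffer stained parasite DNA overnight.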
# Potency is read from the fitted curve at half-maximal effect.
row,SMILES,Potency
1,CCN(CC)CCOc1ccc(-c2nc3cc(Cl)ccc3s2)cc1,inactive
2,CC(=O)Oc1cc(C)c(OC(C)=O)c2ccccc12,13.5 µM (active)
3,C=C1C(=CC=C2CCC[C@@]3(C)[C@@H]2CC[C@H]3[C@H](C)CCCC(C)C)C[C@@H](O)C[C@@H]1O,inactive
4,Cc1cn([C@H]2C[C@H](O)[C@@H](CO)O2)c(=O)[nH]c1=O,inactive
5,CN(C)CCCN1c2ccccc2C(C)(C)c2ccccc21,inactive
6,O=CCCCC=O,inactive
7,CC(C)=O,inactive
8,CCOC(=O)C1=C(C)NC(C)=C(C(=O)OCC)C1c1ccccc1C=CC(=O)OC(C)(C)C,12 µM (active)
9,COc1cc(-c2ccc(-[n+]3nc(-c4ccccc4)nn3-c3ccc([N+](=O)[O-])cc3)c(OC)c2)ccc1-[n+]1nc(-c2ccccc2)nn1-c1ccc([N+](=O)[O-])cc1,inactive
10,CCCCC(=O)O[C@]1(C(=O)CO)[C@H](C)C[C@H]2[C@@H]3CCC4=CC(=O)C=C[C@]4(C)[C@@]3(F)[C@@H](O)C[C@@]21C,inactive
11,CN1C(=O)CN2CCc3ccccc3C2c2cc(Cl)ccc21 (stereo not drawn),inactive
12,C#C[C@]1(O)CC[C@H]2[C@@H]3CCC4=CCCC[C@@H]4[C@H]3C(=C)C[C@@]21CC,inactive
13,CC(C)N=c1cc2n(-c3ccc(Cl)cc3)c3ccccc3nc-2cc1Nc1ccc(Cl)cc1,inactive
14,CC1=C(/C=C/C(C)=C/C=C/C(C)=C/CO)C(C)(C)CCC1,inactive
15,O=C(Nc1ccc(Br)cc1)c1cc(Br)c(Br)s1,inactive
16,O=C1CSC2(CCN(CCCN3c4ccccc4Sc4ccc(Cl)cc43)CC2)N1,inactive
17,CC1=C(/C=C/C(C)=C/C=C/C(C)=C/C=C/C=C(C)/C=C/C=C(C)/C=C/C2=C(C)C(=O)CCC2(C)C)C(C)(C)CCC1=O,inactive
18,CCCCC(CC)COC(=O)CC(C(=O)OCC(CC)CCCC)S(=O)(=O)O (stereo not drawn),inactive
